# In all, about 220,000 compounds went through this assay and about 16,000 (7.3%) were called active. About 25% were inconclusive and are not listed. The list comes from a sample in which actives are over-represented; it also holds similar structures and randomly drawn compounds. Where a call stands in place of a potency, no number is given. A number with no mark means an inactive call. The call rests on the fitted dose curve; in most records, active means well fitted inhibition curve with a large enough effect (not every such curve was filed as active); inconclusive means small, poorly fitted or top-dose-only effect, or another doubt; inactive means no such curve, though single readings can be large or run the other way.
# Target: Aldehyde dehydrogenase 1A1 (Homo sapiens) (UniProt P00352)
# Test: qHTS Assay for Inhibitors of Aldehyde Dehydrogenase 1 (ALDH1A1)
# Conditions: Purified ALDH1A1, NADH fluorescence, propionaldehyde substrate; series mostly up to 75.3 µM
# Potency means the concentration at half of the fitted maximal effect.
# Aldehyde dehydrogenase 1A1 (Homo sapiens), sequence (P00352 whole entry, looked up): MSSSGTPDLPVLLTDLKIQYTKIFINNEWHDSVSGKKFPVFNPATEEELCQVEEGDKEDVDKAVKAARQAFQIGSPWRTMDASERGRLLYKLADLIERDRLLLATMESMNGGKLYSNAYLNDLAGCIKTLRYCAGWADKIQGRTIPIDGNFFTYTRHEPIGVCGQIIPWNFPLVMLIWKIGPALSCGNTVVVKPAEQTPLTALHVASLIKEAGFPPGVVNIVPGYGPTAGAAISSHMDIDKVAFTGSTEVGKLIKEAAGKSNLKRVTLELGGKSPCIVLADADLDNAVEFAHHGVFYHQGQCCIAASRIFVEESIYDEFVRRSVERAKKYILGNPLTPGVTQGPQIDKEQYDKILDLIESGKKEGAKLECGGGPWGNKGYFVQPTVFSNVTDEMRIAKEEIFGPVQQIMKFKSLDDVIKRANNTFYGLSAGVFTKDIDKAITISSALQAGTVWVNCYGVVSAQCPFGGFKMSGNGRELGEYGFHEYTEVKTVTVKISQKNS
Compound,Potency,"activity, negative = inhibition"
COc1ccc(C2C(C(C)=O)=C(O)C(=O)N2Cc2cccnc2)cc1 (stereo unspecified),inactive,–
Cc1ccc(S(=O)(=O)Cc2cc(-c3ccc(Cl)cc3)no2)cc1,inactive,–
Cc1ccc(COc2ccc(C(=O)NN)cc2)cc1,1 µM (active),–
Cc1ccc(CC(=O)Nc2cccc(C#N)c2)cc1,inactive,–
O=C(CN1C(=O)/C(=C\c2ccc(C(F)(F)F)cc2)Sc2ccccc21)NCc1ccco1,inactive,–
COC(=O)NNC1=CC(=O)CC(C)(C)C1,inactive,–
Cc1cc(C(=O)COC(=O)c2cccs2)c(C)n1-c1c(C)n(C)n(-c2ccccc2)c1=O,20 µM (active),–
Cc1cc(=O)[nH]c(SCC(=O)N2c3ccccc3CC2C)n1 (stereo unspecified),inactive,–
CC(c1ccco1)N(C(=O)c1ccc(S(=O)(=O)N2CCCCC2)cc1)c1ccccn1 (stereo unspecified),12.6 µM (active),–
CCCc1nc2c([nH]1)C(c1cccnc1)C(C#N)=C(N)O2 (stereo unspecified),7.94 µM (active),–
NC(=O)c1nnsc1-c1ccc(-c2snnc2C(N)=O)cc1,inactive,–
C=CCOC(=O)c1ccccc1C(=O)OCC=C,inactive,–
Cc1cc(C(=O)CCl)c(C)n1CC1COc2ccccc2O1 (stereo unspecified),0.251 µM (active),–
CC(CC(=O)O)CC(=O)NNC(=O)c1cccc(Br)c1 (stereo unspecified),inactive,–
CC(=O)Nc1ccc(C(=O)/C=C/c2ccc[nH]2)cc1,inactive,–
Cc1ccc(-c2nc(C)sc2CC(=O)OCC(=O)Nc2c(F)cccc2F)cc1,inactive,–
Cc1ccc(C(=O)OC(C)CN2CCOCC2)cc1 (stereo unspecified),inactive,–
O=C(Nc1ccccc1N1CCOCC1)c1csc2c1CCCC2,inactive,–
O=C(CCCNS(=O)(=O)c1cccc2nsnc12)NCCN1CCN(c2ccccc2F)CC1,inactive,–
COc1ccc(-n2c(C)cc(C(=O)CN3C(=O)NC4(CCc5ccccc54)C3=O)c2C)cc1 (stereo unspecified),inactive,–
Cc1ccc(C(=O)N2CCCC(c3ccccc3)=N2)cc1,inactive,–
CCOC(=O)c1c(/N=C/C2C(=O)CC(C)(C)CC2=O)sc(C)c1C,2.24 µM (active),–
O=C(CC1NCCNC1=O)Nc1cc(Cl)cc(Cl)c1 (stereo unspecified),inactive,–

Compound,Potency,"activity, negative = inhibition"
Nc1ccc(C(=O)OCC(=O)NC2CCCc3ccccc32)cc1[N+](=O)[O-] (stereo unspecified),inactive,–
C=CS(=O)c1sc(Cl)c(N2CCOCC2)c1[N+](=O)[O-] (stereo unspecified),2 µM (active),–
Cc1cccc(S(=O)(=O)CC(=O)Nc2nc(-c3ccccc3)cs2)c1,inactive,–
COc1cc(-c2nn3c(-c4cccc(C)c4)nnc3s2)cc(OC)c1OC,inactive,–
O=[N+]([O-])c1ccccc1NCc1ccc(Cl)cc1,inactive,–
CN(C)S(=O)(=O)c1cccc(NC(=O)COC(=O)c2cc(=O)[nH]c(=O)[nH]2)c1,inactive,–
Cc1nc([N+](=O)[O-])c(NCCCO)n1Cc1ccccc1,inactive,–
O=C(/C=C/c1ccc(Cl)cc1Cl)c1cccnc1,10 µM (active),–
COCCOC(=O)c1sc(=S)n(CCOC)c1N,10 µM (active),–
CCOC(=O)CCCN1CC(O)=C(c2nc3ccccc3s2)C1=N,inactive,–
Cc1cccc(C(=O)N2CCCN(C(=O)c3cccc(C)c3)CC2)c1,inactive,–
Cc1ccc(S(=O)(=O)N(C)CC(=O)OCC(=O)N2CC(=O)Nc3ccccc32)cc1,inactive,–
CCn1cc(C(=O)NCc2ccc3c(c2)OCO3)c2cc(OC)c(OC)cc2c1=O,inactive,–
C[C@H]1Cc2c(-c3ccccc3)nc3c(c2CO1)CN(S(=O)(=O)c1ccc(Cl)c2nonc12)CC3,–,-9.79% [at 13.5 µM]
COC(=O)Nc1c(C)n(C)n(-c2ccccc2)c1=O,inactive,–
CC(=O)N(CN1C(=O)C2C3C=CC(C3)C2C1=O)c1cccc(Cl)c1 (stereo unspecified),inactive,–
NS(=O)(=O)c1ccc(CCNC(=O)c2ccc(Cl)cc2[N+](=O)[O-])cc1,inactive,–
Cc1c(C(=O)NCc2ccccc2)cnn1-c1ccccc1,inactive,–
CCCCn1c(N)c(N(CC)C(=O)/C=C/c2ccco2)c(=O)[nH]c1=O,inactive,–
Cc1c(C(=O)Nc2cccc(Cl)c2)cn2c(nc3ccccc32)c1C#N,inactive,–
COc1ccc(CC(=O)N[C@@H](CCSC)c2nc3ccccc3[nH]2)cc1,8.91 µM (active),–
CC1(C)C2CCC1(C)C(OC(=O)c1ccc(O)cc1)C2 (stereo unspecified),inactive,–
CCC1=C/C(=C\c2ccc3c(c2)OCO3)C(=O)S1,28.2 µM (active),–

Compound,Potency,"activity, negative = inhibition"
COC(=O)C1=C(C)N(C)C(=O)NC1c1ccc([N+](=O)[O-])o1 (stereo unspecified),25.1 µM (active),–
CCOc1cc(N2CCOCC2)c(OCC)cc1NC(=O)C1=NN(c2cccc(C)c2)C(=O)CC1,inactive,–
COc1ccc(NC(=O)Cn2c(-c3ccc(OC)cc3)cn(-c3ccc(C)cc3)c2=O)cc1,15.8 µM (active),–
COc1ccc(C2=NN(c3nc4ccccc4s3)C(=O)C2)cc1,inactive,–
COc1ccc(CCNC(=O)C(=O)NCc2ccccc2C)cc1OC,inactive,–
COc1cccc(-n2c(=S)[nH]c3c(oc4ccccc43)c2=O)c1,inactive,–
COc1cc(COCC(O)CN2CCN(Cc3ccc4c(c3)OCO4)CC2)cc(OC)c1OC (stereo unspecified),inactive,–
CCN1CCN(CC(=O)c2cc(OC)c(OC)c(OC)c2)CC1,28.2 µM (active),–
Cc1ccc(-n2c(N)c(C(=O)N3CCOCC3)sc2=S)c(C)c1,10 µM (active),–
N#Cc1c(N)nc2c(c1N)CC(C(F)(F)F)O2 (stereo unspecified),inactive,–
Cc1cccc(C)c1NC(=O)c1ccc(CN2CCc3ccccc3C2)cc1,inactive,–
C/C(N)=C(/C#N)C(=O)COC(=O)CNS(=O)(=O)c1ccc(C)cc1,inactive,–
COc1ccccc1-n1c(=S)[nH]c2c(sc(=S)n2-c2ccc(C)cc2C)c1=O,8.91 µM (active),–
O=C(COc1ccc(Cl)cc1)NCc1nnc(SCC(=O)NCC2CCCO2)o1 (stereo unspecified),inactive,–
COc1ccc(/C=N/N=C2/C(=O)Nc3ccccc32)cc1O,inactive,–
CC(NC(=O)Nc1ccc2c(c1)OCO2)c1ccncc1 (stereo unspecified),inactive,–
Cc1cc(C)cc(OCC(=O)NCc2cc(C)nc3ccccc23)c1,inactive,–
CCO[C@H]1OC(C(=O)N2CCN(Cc3ccccc3)CC2)=C[C@@H](c2cn(C(C)=O)c3ccccc23)[C@@H]1CCCO,inactive,–
O=c1cnnc(Nc2ccccc2)[nH]1,inactive,–
CC(CC(=O)O)C(=O)c1ccc(Cl)c([N+](=O)[O-])c1 (stereo unspecified),inactive,–
Cc1ccc(C(=O)NCCNS(=O)(=O)c2ccccc2)cc1,inactive,–
c1ccc2sc(SCCSc3nc4ccccc4s3)nc2c1,–,3.19% [at 13.5 µM]
CSc1nnc2c(n1)OC(c1ccsc1)N(C(C)=O)c1ccccc1-2 (stereo unspecified),inactive,–

Compound,Potency,"activity, negative = inhibition"
CC1=C(C)CC(C(=O)NC(C)CCc2ccccc2)C(C(=O)O)C1 (stereo unspecified),inactive,–
Cc1ccc(Cn2nnc3c(=O)n(CC(=O)N4CCCCC4)cnc32)cc1,inactive,–
Cc1ccc(C(c2nnnn2C(C)(C)C)N2CCc3ccccc3C2)cc1 (stereo unspecified),inactive,–
CC(C)NC(=S)N1CCN(S(C)(=O)=O)CC1,inactive,–
COc1ccc(OC)c(/C=N/NC(=O)CSc2nnc(C)n2-c2ccccc2)c1,inactive,–
COc1ccccc1CNC(=O)C1Cc2ccccc2C(=O)O1 (stereo unspecified),inactive,–
O=c1[nH]c(CN2CCOCC2)nc2scc(-c3ccccc3)c12,inactive,–
CCOc1ccccc1N=C1NC(=O)CS1,inactive,–
COc1cc(OC)cc(-c2nc(=S)n3ccsc3n2)c1,inactive,–
Clc1ccc(CN2CCN(/N=C/c3cccnc3)CC2)cc1,inactive,–
O=C(/C=C/c1ccccc1)c1ccccc1O,inactive,–
CCOC(=O)CSC1=N/C(=C/c2ccc(-n3cncn3)cc2)C(=O)N1C(C)=O,inactive,–
CCCNC(=O)CN(Cc1ccccc1F)S(=O)(=O)c1ccc(C)cc1,inactive,–
Clc1ccc(CSc2nnc3c(n2)[nH]c2ccccc23)cc1,inactive,–
COC(=O)C(CC(=O)Nc1cc(C)ccc1C)Nc1ccccc1OC (stereo unspecified),inactive,–
Fc1ccc2nc(N3CCCCC3)sc2c1,inactive,–
CCCCNC(=O)C1CCC(CNS(=O)(=O)c2ccc(NC(C)=O)cc2)CC1 (stereo unspecified),inactive,–
Cc1cc(C)cc(N(CC(=O)NCCSCc2ccco2)S(C)(=O)=O)c1,inactive,–
CSc1ncccc1C(=O)NC1CCCCCC1,inactive,–
O=C(/C=C/c1c(Cl)cccc1Cl)NCc1ccccc1,inactive,–
S=c1[nH]nc2c3c4c(sc3ncn12)CCCC4,25.1 µM (active),–
CC(C)(C)NC(=O)NC(=O)COC(=O)CCC1CCCCC1,inactive,–
ClC1(Cl)CC1CSc1ncn[nH]1 (stereo unspecified),inactive,–

Compound,Potency,"activity, negative = inhibition"
COc1ccc(-n2nc(C(=O)Nc3cc(OC)c(OC)c(OC)c3)c3ccccc3c2=O)c(OC)c1,inactive,–
CNC(=O)CN1C(=O)c2ccccc2S1(=O)=O,inactive,–
COc1ccc(/C=C/C2=CC(C)(C)NC(=S)N2)c(OC)c1,0.708 µM (active),–
CC(/C=C/C1(O)C(C)CC(=O)CC1(C)C)OC1OC(CO)C(O)C(O)C1O (stereo unspecified),inactive,–
CCN(C(=O)c1ccc(Br)cc1)c1ccccc1,inactive,–
CC(=O)/C(C)=N/O,inactive,–
CCCCCCCCCCOC(=O)C[N+](C)(C)CC1CCCCC1O (stereo unspecified),inactive,–
O=C(O)C1CCN(C(=O)OCc2ccccc2)CC1,inactive,–
Cc1ccc(S(=O)(=O)N(C)CC(=O)N2CCc3ccccc32)cc1,inactive,–
CC(C)=C1SC(N2CCN(c3cccc(C)c3)CC2)=NC1=O,inactive,–
COc1ccc(CC(NC(C)=O)C(=O)NC2CCN(C(=O)C3CC3)CC2)cc1OC (stereo unspecified),inactive,–
COCC(=O)Nc1nnc(COc2ccccc2)s1,inactive,–
Clc1ccc(C2=CSC3=Nc4cccc5cccc(c45)N23)cc1,7.94 µM (active),–
CNC(=S)N1CCN(c2ccccn2)CC1,inactive,–
COc1ccc2ccccc2c1CNc1nnnn1C,inactive,–
CC(C)(C)c1nc2ccccc2c(=O)n1N1C(=O)c2ccccc2C1=O,inactive,–
CN1C(=O)C(CC(=O)Nc2ccccc2)S/C1=N/c1nccs1 (stereo unspecified),inactive,–
CC1=C(C(N)=O)C(c2ccc3c(c2)OCO3)n2nc(-c3cccc(C)c3)nc2N1 (stereo unspecified),3.55 µM (active),–
Cc1ccc2nsnc2c1S(=O)(=O)N1CCCC1C(=O)O (stereo unspecified),inactive,–
